Screening data (PubChem)
A selection: hits, their analogues and other compounds. The true share with any hit is near 6.6%.
MPTP block: mitochondrial permeability transition pore inhibitors, primary screen, biochemical, isolated mouse mitochondria, absorbance | hit rate 1.4% among 360,000 | inhibition, % at 10 µM | AID 602449, 2012 | Ca2+ swelling absorbance, 30 min;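 active = inhibition of 50% or more, scaled per plate between neutral and stimulator controls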;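 also: 0% = DMSO wells given calcium and 100% = 1 mM EGTA wells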
NR3A LBD binder: binders of NR3A ligand-binding domain, primary screen, biophysical, differential scanning fluorimetry, uHTS. Glutamate receptor ionotropic, NMDA 3A (GRIN3A) ligand-binding domain. NR3A LBD differential scanning fluorimetry, Tm shift; 0% = protein alone, 100% = glycine-bound protein. Tm shift relative to glycine control, % at 25 µM. hit rate 2.5% among 340,000;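 active = melting temperature shift of at least 10% of the positive control shift, at one fixed dose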
Mdm2-MdmX inh: inhibitors of human Mdm2-MdmX association, primary screen, cell-based, luminescence, split luciferase, SaOS-2, uHTS; Protein Mdm4 (Homo sapiens) + E3 ubiquitin-protein ligase Mdm2 (Homo sapiens), …; SaOS-2 split-luciferase Mdm2/MdmX complementation; inhibition, % at 8 µM; hit rate 3% among 330,000;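 active = inhibition of at least 50% at 8 µM in the primary screen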
Target sequence (O15151 whole entry, looked up): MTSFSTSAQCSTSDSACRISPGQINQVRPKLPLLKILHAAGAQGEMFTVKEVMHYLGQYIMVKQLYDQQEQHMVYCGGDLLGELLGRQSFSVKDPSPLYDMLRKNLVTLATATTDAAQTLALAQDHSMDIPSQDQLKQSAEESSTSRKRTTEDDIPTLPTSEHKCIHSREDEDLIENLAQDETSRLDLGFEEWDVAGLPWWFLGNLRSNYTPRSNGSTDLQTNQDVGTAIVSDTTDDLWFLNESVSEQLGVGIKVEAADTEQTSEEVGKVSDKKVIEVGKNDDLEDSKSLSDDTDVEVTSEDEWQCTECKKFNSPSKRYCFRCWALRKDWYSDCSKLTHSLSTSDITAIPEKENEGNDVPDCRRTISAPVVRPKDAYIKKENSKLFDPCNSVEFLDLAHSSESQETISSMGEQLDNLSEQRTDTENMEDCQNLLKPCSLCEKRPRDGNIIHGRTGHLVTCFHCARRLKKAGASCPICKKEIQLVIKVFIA
Target sequence (Q00987 whole entry, looked up): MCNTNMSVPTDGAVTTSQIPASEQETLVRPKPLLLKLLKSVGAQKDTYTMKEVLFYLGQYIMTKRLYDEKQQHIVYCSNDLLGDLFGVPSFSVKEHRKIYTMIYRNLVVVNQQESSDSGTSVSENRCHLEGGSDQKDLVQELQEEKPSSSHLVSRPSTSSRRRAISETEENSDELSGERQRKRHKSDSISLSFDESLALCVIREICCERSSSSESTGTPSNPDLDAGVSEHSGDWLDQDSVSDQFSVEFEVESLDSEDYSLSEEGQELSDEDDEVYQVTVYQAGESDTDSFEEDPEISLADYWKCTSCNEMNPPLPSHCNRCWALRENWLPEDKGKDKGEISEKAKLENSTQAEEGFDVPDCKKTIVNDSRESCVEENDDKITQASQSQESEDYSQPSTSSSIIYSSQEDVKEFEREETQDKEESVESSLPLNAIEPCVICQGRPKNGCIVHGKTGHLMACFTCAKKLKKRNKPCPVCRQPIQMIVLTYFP
Beta cell apopt: inhibitors of cytokine-induced beta cell apoptosis, primary screen, luminescence; INS-1E cytokine-induced death, ATP luminescence, 48 h; percent of positive-control rescue, neutral wells zero; hit rate 0.8% among 300,000; protection from apoptosis, % (test concentration not listed); AID 435005, 2010;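 active = Every replicate reaches about 75%, or at least half do and their mean reaches it too, limit read from the data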;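 also: 0% = cytokine-treated negative control wells and 100% = positive control rescue; higher means more ATP so stronger rescue from cytokine killing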
CSC inhib: cancer stem cell viability inhibitors, primary screen, luminescence | AID 2717, 2010 | cancer stem cell-like cells viability | inhibition, % at 7.5 µM | hit rate 1.1% among 300,000; in the data active = inhibition above about 75%; tested in HMLE shEcad cells
Gli-Sufu antag: Gli-Sufu pathway antagonists, primary screen, luciferase luminescence, Sufu-KO-LIGHT cells, uHTS. Sufu-KO-LIGHT fibroblasts, Gli luciferase reporter luminescence. inhibition, % at 5 µM. hit rate 0.74% among 340,000;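 active = inhibition above about 55%, limit read from the data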;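 also: 0% = DMSO-treated cells and 100% = wells with medium but no cells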
MPTP counter: fluorescence retest of MPTP screen hits in isolated mitochondria, single concentration. inhibition, % at 10 µM. shares compounds with MPTP block. hit rate 78% among 5,000. membrane potential, Rhodamine 123 fluorescence; in the data active = inhibition above about 22%;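 also: 0% = DMSO vehicle and 100% = positive control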
MPTP swell DR: mitochondrial permeability transition pore inhibitors, dose response, biochemical, absorbance, uHTS hits. hit rate 58% among 780. shares compounds with MPTP block. isolated mitochondria swelling. IC50, µM; in the data active = IC50 below about 20 µM
MPTP counter DR: fluorescent counter-screen in isolated mitochondria, dose response, counter-screen for MPTP inhibitor project, biochemical, fluorescence, uHTS hits. AID 651564, 2012. hit rate 49% among 780. isolated mitochondria counterscreen, fluorescence read-out. shares compounds with MPTP block. IC50, µM; in the data active = IC50 below about 80 µM
Numbers without * were called inactive; i = inactive; / = no result given.

SMILES	MPTP block	NR3A LBD binder	Mdm2-MdmX inh	Beta cell apopt	CSC inhib	Gli-Sufu antag	MPTP counter	others
COc1ccc(Cl)c(N2CCN(CCCNC(=O)Nc3ccc(C)cc3)CC2)c1	80*	2	11	/	15	9	-9	MPTP swell DR=9.4*;MPTP counter DR=37*
C/C(CC(=O)NC12CC3CC(CC(C3)C1)C2)=N\NC(=O)c1ccc(F)cc1	0	1	17	0	-15	8	/
Cc1ccc(C)c(C(O)c2ncc(-c3cccc(F)c3)[nH]2)c1 (stereo not drawn)	0	/	/	/	/	/	/
O=C(Nc1ccccc1N1CCOCC1)C1=NN(c2ccccc2)C(=O)CC1	1	-5	15	/	/	31	/
N/C(Cc1ccc([N+](=O)[O-])cc1)=N\OC(=O)c1ccc(Br)cc1	1	-25	13	-2	4	2	/
COc1ccc(-c2c[n+]3c(n2-c2ccccc2)SCC3)cc1OC	2	0	-3	6	/	-3	/
COc1ccc(C(=O)/C(C#N)=N/Nc2ccccc2[N+](=O)[O-])cc1	95*	2	47	27	-3	-6	88*
COc1ccc(NC(=O)c2cc(-c3cc(C)cc(C)c3O)n[nH]2)cc1Cl	95*	36*	36	14	99*	3	63*
Cc1cc(NC(=O)c2cc([N+](=O)[O-])ccc2Cl)no1	1	-1	39	-11	-11	5	/
CCOC(=O)/C=C/C(=O)Nc1cc(S(=O)(=O)Nc2ccc(OC)cc2)ccc1N1CCOCC1	57*	1	30	/	/	45	70*
CC(=O)c1ccc(NC(=S)N2CCC(Cc3ccccc3)CC2)cc1	61*	-1	19	-7	-11	1	44*
COc1ccc(C(=O)NC(=S)Nc2cc3oc4ccccc4c3cc2OC)cc1	-2	-1	25	-4	-2	3	/
Cc1ccc(CCNc2ncnc(Cl)c2N)cc1	101*	8	/	/	/	11	108*
Cc1cccc(NC(=O)c2csnn2)n1	-2	0	-9	-4	8	14	/
CC1(C(=O)NC2CCCC2)CCC(=O)N1CCc1c[nH]c2ccccc12 (stereo not drawn)	0	/	/	/	/	/	/
Cn1c(N)c(S(=O)(=O)N2CCCC2)c(=O)n(C)c1=O	2	-1	40	1	-18	3	/
O=[N+]([O-])c1ccc(C[n+]2cc(-c3ccccc3)n3c2CCCCC3)cc1	-1	-1	2	-3	-12	12	/
N#C/C(=C(/O)C(Cl)c1ccccc1)c1nc2ccccc2s1 (stereo not drawn)	55*	0	-26	2	-7	-30	74*
Nc1nonc1N/N=C/c1c(O)ccc2ccccc12	56*	25*	13	-9	38	-5	74*
CCC(C)c1ccccc1NC(=O)COC(=O)c1ccc2[nH]c3c(c2c1)CCCC3 (stereo not drawn)	83*	7	40	7	107*	5	73*
O=C(Nc1ccc(C(F)(F)F)cc1)c1ccc2nc[nH]c2c1	80*	6	-6	4	-8	21	93*
CCOc1ccc2ncc(S(=O)(=O)c3ccccc3)c(N3CCN(c4ccccc4)CC3)c2c1	0	1	29	2	0	13	/
Clc1ccc(NC2(c3nnnn3C3CCCCC3)CCCCC2)cc1	91*	-8	29	/	1	9	91*
CC(C)n1c(=O)c2ccccc2n1Cc1cn(C2CCCC2)nn1	-2	/	/	/	/	/	/
Cc1ccc(NC(=S)/N=C(\N)Nc2nc(C)c3ccccc3n2)cc1C	2	7	36	5	32	-2	/
SMILES	MPTP block	NR3A LBD binder	Mdm2-MdmX inh	Beta cell apopt	CSC inhib	Gli-Sufu antag	MPTP counter	others
C/C(=N\NC(=O)c1ccc(N/N=C(\C)c2ccc(O)cc2)cc1)c1ccc(O)cc1	1	9	35	3	40	-21	/
Cc1occc1-c1nnc(SCC(=O)Nc2nc(C(C)(C)C)cs2)o1	94*	-1	-76	49	26	15	90*
Fc1cccc(NC(=S)NC2CCCCCCC2)c1	75*	4	-7	6	3	-3	98*
Nc1nonc1C(=O)NCCNCc1cc(Br)ccc1OCc1ccc(F)cc1	65*	2	19	62	3	48	72*
COc1ccc(-c2cc3ccccc3n2CC(O)CN2CCCCC2)cc1 (stereo not drawn)	1	0	23	-1	-3	-32	/
Cc1nc(NS(=O)(=O)c2ccc(Cl)s2)c2c3c(sc2n1)CCCC3	84*	1	11	8	34	9	77*
CSc1ccc(CN(C)Cc2cc(=O)oc3c(C)c(C)ccc23)cc1	30	0	-6	3	3	15	/
COc1ccc(C(=O)Nc2ccc(SC(F)F)cc2)cc1	2	-4	-178	3	/	-77	/
N#Cc1c(NC(=O)Cn2c(=O)oc3ccccc32)oc(-c2ccccc2)c1-c1ccccc1	95*	11*	0	3	86*	7	44*
O=C(Nc1cccc(Cl)c1)N(CCCN1CCOCC1)Cc1ccccc1F	95*	4	22	-3	-3	5	95*
Cc1ccc(Cl)cc1-c1cc(C(=O)NCc2ccc(C(F)(F)F)cc2)[nH]n1	52*	/	/	/	/	/	96*
CO/N=C/C(C#N)c1ncc(C(F)(F)F)cc1Cl (stereo not drawn)	99*	-6	-4	30	4	25	92*
Cn1c(=N)n(CC(=O)c2ccc(Br)cc2)c2ccccc21	0	2	-8	-12	10	-56	/
CSc1cccc(NS(=O)(=O)c2cn(C)cn2)c1	-1	0	-5	-6	18	-24	/
N/C(Cc1cccc2ccccc12)=N\OC(=O)c1ccccc1F	3	-2	7	-2	-7	-11	/
CCN(CC)C(=O)Cn1cnc2c1c(=O)n(C)c(=O)n2C	0	1	-6	-2	-10	5	/
O=C1Nc2cc(C(=O)N3CCOCC3)ccc2S/C1=C/c1ccccc1F	-1	/	/	/	/	/	/
